NPR1 antag – antagonists of human natriuretic peptide receptor Npr1; P16066; HEK293 hNpr1 GloSensor cGMP, ANP-stimulated luminescence; Potency, µM (series often up to 46.3 µM), without a hit: at the highest dose activity change, negative = inhibition, most hits filed as inhibitors; 76,000 compounds, 1.6% hits; calls by dose curve; note: % is set by controls: 0 for no effect and ±100 for the full control effect; nearly all actives have a fitted effect of over 60% in size
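Compound pre-incubated 30 min at room temperature on GloSensor-loaded HEK293 cells stably carrying hNpr1 and the pGS-40F cGMP biosensor. Stimulation uses hNppA at 0.1 nM final; luminescence is taken at baseline and 20 min post-agonist.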
3T3 cytotox – kills NIH 3T3 cells | NIH 3T3 viability, CellTiter-Glo ATP luminescence, 48-72 h | 94,000 compounds, 4.3% hits | Potency, µM (titrated, usually from 96.7 µM), for the others: at the highest dose activity change, negative = cytotoxicity, most hits filed as inhibitors; note: % is set by controls: 0 for no effect and ±100 for the full control effect; nearly all actives have a fitted effect of over 55% in size
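ATP-dependent luminescence (CellTiter-Glo) served as the viability signal for NIH 3T3 cells treated with compound for 48 or 72 hr at 37 °C.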
HEK cytotox – HEK 293 cell cytotoxicity; HEK 293 viability, ATP luminescence (CellTiter-Glo), 48-72 h; Potency, µM (highest dose often 115 µM), for the others: at the highest dose activity change, negative = cytotoxicity, actives largely listed as inhibitors; 94,000 compounds, 6.6% hits; AID 1345083; note: % is set by controls: 0 for no effect and ±100 for the full control effect; nearly all actives have a fitted effect of over 60% in size
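Pintool-delivered compounds were incubated with HEK 293 cells (250 cells/well) at 37 degree Celsius for 48 or 72 hr. ATP-dependent luminescence (CellTiter-Glo) then reported remaining viable cells.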
FLuc inh – inhibitors of firefly (Photinus pyralis) luciferase. P08659. purified P. pyralis luciferase, luminescence, biochemical. Potency, µM (top dose mostly 115 µM), actives largely listed as inhibitors. 76,000 compounds, 2.5% hits; note: % is set by controls: 0 for no effect and ±100 for the full control effect; nearly all actives have a fitted effect of over 65% in size
Target sequence (P08659 whole entry, looked up): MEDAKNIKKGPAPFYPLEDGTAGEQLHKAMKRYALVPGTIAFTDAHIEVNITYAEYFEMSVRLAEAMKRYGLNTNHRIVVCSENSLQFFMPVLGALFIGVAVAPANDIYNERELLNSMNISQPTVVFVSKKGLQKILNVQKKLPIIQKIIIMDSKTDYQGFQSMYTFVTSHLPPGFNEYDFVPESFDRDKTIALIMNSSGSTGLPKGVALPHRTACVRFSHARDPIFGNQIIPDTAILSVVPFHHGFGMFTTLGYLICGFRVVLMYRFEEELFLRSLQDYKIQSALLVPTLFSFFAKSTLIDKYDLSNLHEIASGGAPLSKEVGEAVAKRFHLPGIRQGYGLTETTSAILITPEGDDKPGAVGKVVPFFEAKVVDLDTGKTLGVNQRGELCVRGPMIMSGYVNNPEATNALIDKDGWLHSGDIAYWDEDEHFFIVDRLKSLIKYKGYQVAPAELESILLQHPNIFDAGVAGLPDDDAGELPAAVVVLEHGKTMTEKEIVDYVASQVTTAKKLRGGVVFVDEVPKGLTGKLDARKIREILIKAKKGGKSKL
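Purified 10nM P. pyralis luciferase with 10uM D-luciferin and 10uM ATP in 50mM Tris acetate pH 7.5, 10mM Mg acetate, 0.01% Tween-20, 0.05% BSA. qHTS titration; luminescence read by CCD imager.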
SNCA expr inhib – reduces expression of the alpha-synuclein gene. HEK-293 SNCA-luciferase knock-in, luminescence, 24 h. Potency, µM (top dose mostly 57.2 µM), for inactives: at the top dose activity change, negative = inhibition, actives largely listed as inhibitors. 140,000 compounds, 0.17% hits;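 note: plate controls were DMSO cells for no effect and cell-free wells for full effect; nearly all actives have a fitted effect of over 45% in size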
SNCA viab count – cell viability loss counter-screen | Potency, µM (highest dose often 57.1 µM), inactives show top-dose activity change, negative = cytotoxicity, actives largely listed as cytotoxic | 150,000 compounds, 0.12% hits | AID 1671193 | HEK-293-SNCA-luc viability, GF-AFC fluorescence, 24 h;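 note: 0% = DMSO-treated cells and -100% = medium-only wells without cells; nearly all actives have a fitted effect of over 30% in size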
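HEK-293-SNCA-luc cells (1500/well) plated 24 h, then exposed 24 h to a dilution series; GF-AFC added 30 min at 37C, fluorescence 405/540 nm; normalised to medium-only and DMSO wells, Hill fit.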
NPR1 antag cnf – hNpr1 antagonism, confirmation assay. 1,400 compounds, 76% hits. Potency, µM (doses to about 57.6 µM), without a hit: top-dose activity change, negative = inhibition, actives largely listed as inhibitors. HEK293 hNpr1 cGMP GloSensor luminescence, ANP-stimulated. shares compounds with NPR1 antag; calls by dose curve; note: nearly all actives have a fitted effect of over 70% in size
Npr2 selectivity – selectivity test of Npr1 antagonists against human Npr2; shares compounds with NPR1 antag; HEK293 hNpr2 GloSensor cGMP luminescence, CNP-stimulated; Potency, µM (doses to about 57.6 µM), inactives show at the top dose activity change, negative = inhibition, hits mostly inhibitors; 1,400 compounds, 67% hits; AID 1347046; calls by dose curve; note: nearly all actives have a fitted effect of over 70% in size
FLuc inh counter – counter-screen for Npr1 antagonists: firefly luciferase inhibitors; shares compounds with NPR1 antag; purified FLuc enzyme, luminescence, Km substrate; Potency, µM (doses to about 57.6 µM), inactives show top-dose activity change, negative = inhibition, actives largely listed as inhibitors; 1,400 compounds, 0.7% hits; note: 0% is about no effect
GloSensor cGMP – counter-screen for Npr1 antagonists: GloSensor control cell line | 1,400 compounds, 69% hits | Potency, µM (highest dose often 57.6 µM), inactives show at the top dose activity change, negative = inhibition, most hits filed as inhibitors | HEK293 GloSensor cGMP, SNP-stimulated, luminescence | shares compounds with NPR1 antag; calls by dose curve; note: % is set by controls: 0 for no effect and ±100 for the full control effect; nearly all actives have a fitted effect of over 70% in size
* = called active by the depositor; i = inactive; ? = inconclusive; nt = not tested or not shown; [ ] = dose if it differs, or a comment. Rows were chosen to be rich in hits. Some 7.2% of all compounds tested hit in one or more screens of this group. Unless noted, calls come from the whole dose curve; as a rule, active = well fitted curve in the direction sought with a large enough effect; inconclusive = small, poorly fitted or top-dose-only effect, or another doubt; inactive = no such curve, though single readings can be large; an effect the other way counts as inactive or inconclusive. Potency is the fitted concentration of half-maximal effect.

SMILES	NPR1 antag	3T3 cytotox	HEK cytotox	FLuc inh	SNCA expr inhib	SNCA viab count	NPR1 antag cnf	Npr2 selectivity	FLuc inh counter	GloSensor cGMP
CC(C)(C)c1noc(-c2nnn3c2COC(c2ccc(F)cc2)C3)n1 (configuration not stated)	?	-17.4%	?	i	-21.3%	-14.7%	?	?	2.8%	-23.8%
C[S+](=O)([O-])N1CCN(c2nccc(Nc3ccccc3F)n2)CC1	nt	-27.1%	-10.3%	nt	21.5%	21.3%[12.5 µM]	nt	nt	nt	nt
CCOc1cc2c(cn1)NCCN(Cc1ccc3[nH]ccc3c1)C2	2.6%[70.6 µM]	-23.1%[138 µM]	?	i	10.6%[87.6 µM]	6.1%[87.6 µM]	nt	nt	nt	nt
Clc1cnccc1CN1CCNc2cnc(Oc3ccccc3)cc2C1	3.98µM*	?	89.1µM*	i	-25.5%[87.6 µM]	-4.4%[87.6 µM]	6.27µM*	8.86µM*	3.1%[86.2 µM]	4.98µM*
c1cncc(CN2CCNc3cc(-c4cn[nH]c4)ncc3C2)c1	-0.8%[70.6 µM]	i	?	?	1.2%[87.6 µM]	3.5%[87.6 µM]	nt	nt	nt	nt
CN(Cc1ccccc1C(F)(F)F)C(=O)Cc1ccc(F)cc1	23.1%[70.6 µM]	?	?	i	-10.5%[87.6 µM]	-16.2%[87.6 µM]	nt	nt	nt	nt
COCCN1CCCCC(CC(=O)Nc2ccc(C)c(F)c2)C1=O (configuration not stated)	2.2%	-5.3%	-29.4%	i	42.3%	-3.8%	nt	nt	nt	nt
Cc1ccc(-c2cc3c(=O)n(CCNC(=O)Cc4ccccc4Cl)ccn3n2)cc1C	-15.6%	-18.4%	?	i	1.8%	-5.8%	nt	nt	nt	nt
COc1cccc(N2CCN(c3nc(C(=O)NCc4ccncc4)cs3)CC2)c1	?	?	35.5µM*	i	-24.0%	-27.1%	27.3µM*	21.7µM*	-18.5%	27.3µM*
COc1ccc2nc([C@H]3CCN(Cc4ccccc4F)C3)[nH]c2c1	-2.9%[70.6 µM]	?	?	i	18.9%[87.6 µM]	-4.7%[87.6 µM]	nt	nt	nt	nt
Cc1cc(NC(=O)c2cc(-c3cccc(Cl)c3)on2)nn1Cc1ccc(Cl)cc1	nt	nt	nt	nt	15.2%	3.9%	nt	nt	nt	nt
O=C(c1ccco1)N1CC(F)(F)C[C@H]1c1nc(-c2ccncc2)no1	-0.3%	-17.5%	i	i	-9.1%	-1.9%	nt	nt	nt	nt
O=C(Nc1ccc(Cl)cc1)c1cc2n(n1)CC(c1ccc(Cl)cc1)OC2 (configuration not stated)	11.2µM*	?	?	i	-7.4%	5.4%	24.3µM*	?	-2.1%	27.3µM*
Cn1nc(C2CCN(S(=O)(=O)c3ccc4c(c3)CCCC4)CC2)n(C2CCCC2)c1=O	11.2µM*	?	?	i	?	-13.3%	19.3µM*	19.3µM*	0.5%	13.7µM*
CC(=O)c1cccc(NC(=O)O[C@@H]2CO[C@H]3[C@@H]2OC[C@@H]3NC(=S)NC2CCCCC2)c1	17.8µM*	?	?	i	-6.5%	5.3%	24.3µM*	24.3µM*	0.4%	?
O=C(Nc1ccc(F)cc1)c1cc2n(n1)CC(c1ccc(Br)cc1)OC2 (configuration not stated)	11.2µM*	?	?	i	-21.9%	13.5%	?	?	-0.4%	?
Clc1ccc(C2Cn3nnc(-c4nc(C5CC5)no4)c3CO2)cc1 (configuration not stated)	?	?	?	i	10.3%	4.1%	?	-21.7%	3.8%	0.8%
O=S(=O)(N[C@H]1CO[C@H]2[C@@H]1OC[C@@H]2Nc1nccc(-c2ccc3c(c2)OCO3)n1)c1ccc2ccccc2c1	12.6µM*	-47.8%	?	i	?	-16.4%	24.3µM*	?	-0.4%	?
COc1ccc(C2Cn3cnc(C(=O)N4CCC(C(=O)Nc5cc(F)cc(F)c5)CC4)c3CO2)cc1 (configuration not stated)	?	?	?	?	11.9%	-14.5%	nt	nt	nt	nt
O=C(COc1ccccc1)N1CCN(C(=O)c2nnn3c2COC(c2ccc(Cl)cc2)C3)CC1 (configuration not stated)	11.2µM*	?	25.1µM*	i	-4.9%	-14.3%	21.7µM*	21.7µM*	-0.7%	19.3µM*
CCNC(=O)N[C@H]1[C@H](O)[C@H](O)C[C@@H]1c1ccc(C)cc1	4.9%[70.6 µM]	-16.9%[230 µM]	-2.2%[230 µM]	i	5.6%[87.6 µM]	-0.2%[87.6 µM]	nt	nt	nt	nt
NS(=O)(=O)c1ccc(CCNC(=O)c2cc3n(n2)CC(c2ccc(Cl)cc2)OC3)cc1 (configuration not stated)	14.1µM*	?	44.7µM*	i	?	-20.1%	24.3µM*	?	0.7%	24.3µM*
CC(C)(C)c1noc(-c2nnn3c2COC(c2ccc(Cl)cc2)C3)n1 (configuration not stated)	?	?	?	i	1.7%	1.2%	19.3µM*	?	3.3%	-2.4%
CC(=O)c1ccc(N2CCN(C(=O)c3cc4n(n3)CC(c3ccc(Cl)cc3)OC4)CC2)cc1 (configuration not stated)	11.2µM*	?	?	i	37.8%	2.8%	21.7µM*	24.3µM*	-2.3%	24.3µM*
O=C(CCc1nnn2c1CN(C(=O)c1ccccc1)CC2)NC1CC1	0.0%	-32.7%	1.3%	i	-24.9%	6.4%	nt	nt	nt	nt
CC(C)CCN1CCC(N2CCN(S(=O)(=O)c3ccc4c(c3)CCCC4)CC2)C1=O (configuration not stated)	?	?	?	i	-29.3%	-14.3%	-29.7%	-23.7%	4.8%	-8.1%
CCn1c2c(c(=O)n1-c1ccccc1)CCN(C(=O)c1ccc(Oc3ccccc3)cc1)C2	8.91µM*	?	?	i	3.4%	?	8.62µM*	10.9µM*	-0.3%	7.69µM*
Cc1cccc(-n2ncc3c2CCCC3NC(=O)CCC(F)(F)F)c1C (configuration not stated)	?	-27.3%	?	i	?	-3.5%	24.3µM*	?	2.1%	24.3µM*
Cc1nsc(NC(=O)NC23CC4CC(C2)CC(C(C)C)(C4)C3)n1	12.6µM*	?	31.6µM*	i	-27.6%	-12.2%	30.6µM*	27.3µM*	-6.4%	?

Screening data deposited in PubChem by National Center for Advancing Translational Sciences (NCATS).
